Measured potencies and affinities stand elsewhere. A number with no mark means an inactive call. How the calls were made is not given here.

This note sets out measurements from PubChem BioAssay AID743446 (Broad Institute, 2014).

This test can be described thus: viability loss in HEK293 cells – cell-based, plate reader, cherry-picked samples, cytotoxicity control, dose response (AID 743446). As to conditions: active compounds read low; at 26 µM unless noted.
Take `O=C(O)c1nn(Cc2ccc(Cl)cc2Cl)c2ccccc12`: the max activity was 19.3% [at 0.38 µM]. In the case of `O=Cc1cn(Cc2cccc([N+](=O)[O-])c2)c2ccccc12` it was -15.2% [at 12 µM]. For `COC(=O)c1ccc(NC(=O)CSc2nc3ccc(N4C(=O)C5C6C=CC(C6)C5C4=O)cc3s2)cc1` (stereo not given), the max activity was -25.2%. `CNC(=O)Oc1cccc(-c2cn3cc(Cl)ccc3n2)c1`: the max activity is 27.7% [at 0.38 µM].

On to `CC(C)(C)n1cc(C(=O)c2ccc3ccccc3c2O)cn1`, for which the max activity was -8.13%.
